The values below come from PubChem BioAssay (EPA / NIEHS).

Assay [1] can be described thus: APR_HepG2_CellCycleArrest_24hr: Apredica 24-hour HepG2 Assay for Cell Cycle Arrest (AID 2282905).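 Further: cell cycle arrest scored as ratio of 2N to 4N nuclear DNA content.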 The conditions noted are these: imaging, actives raise or lower the signal. A digest of the protocol:
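Step one: dose HepG2 with test compounds, 0.39–200 uM, 0.5% DMSO, 24 hr. Step two: fix, permeabilize, stain nuclei with Hoechst 33342. Step three: image six fields per well at 20x, quantify DNA content, fit bidirectionally relative to DMSO.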

Assay [2] can be described thus: APR_HepG2_NuclearSize_24hr: Apredica 24-hour HepG2 Assay for Nuclear Size (AID 2282907). The conditions noted are these: high-content imaging, actives raise or lower the signal. A digest of the protocol:
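After fixation and permeabilization, 24-hr-treated HepG2 cells were stained with Hoechst 33342 and imaged on an ArrayScan (20x). Doses spanned 0.39–200 uM in duplicate. Nuclear diameter changes in either direction were fitted relative to 0.5% DMSO controls.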

Assay [3] can be described thus: APR_HepG2_CellLoss_24hr: Apredica 24-hour HepG2 Assay for Cell Loss (AID 2282908).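 On AC50: fit in both directions so a hit may be cell loss or gain.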 The conditions noted are these: high-content imaging. A digest of the protocol:
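Duplicate wells received compound at ten concentrations (0.39–200 uM; final DMSO 0.5% v/v). After fixation with formaldehyde, nuclei stained with Hoechst 33342 were imaged at 20x. Loss or gain of cell count was fitted relative to DMSO controls.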

The nature of assay [4]: APR_HepG2_MicrotubuleCSK_24hr: Apredica 24-hour HepG2 Assay for Microtubule CSK Stabilty (AID 2282909). The conditions noted are these: HepG2 microtubule cytoskeleton imaging, actives raise or lower the signal. A digest of the protocol: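 Microtubule stability is scored from tubulin immunofluorescence in fixed HepG2 cells imaged at 20x. Cells receive ten compound concentrations up to 200 uM for 24 h; taxol and DMSO serve as positive and negative controls.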

Assay [5] in a line: APR_HepG2_MitoticArrest_24hr: Apredica 24-hour HepG2 Assay for Mitotic Arrest (AID 2282910). The conditions noted are these: high-content imaging, actives raise or lower the signal. A digest of the protocol: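 Treatment lasted 24 hr in the human HepG2 line at 0.39–200 uM, solvent held at 0.5% DMSO. Fixed cells were stained with Hoechst 33342 and anti-phospho-histone H3, imaged at 20x, and analysed by gain- or loss-of-signal fitting against DMSO.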

Assay [6] can be described thus: APR_HepG2_MitoMembPot_24hr: Apredica 24-hour HepG2 Assay for Mitochondrial Membrane Potential (AID 2282911). The conditions noted are these: imaging, actives raise or lower the signal. A digest of the protocol:
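Mitochondrial membrane potential imaged via MitoTracker Red CMXRos (250 nM, 30 min pre-fixation) in fixed HepG2 cells with Hoechst nuclear identification. Ten concentrations 0.39–200 uM, 24 h treatment, 0.5% DMSO; CCCP as positive control.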

Assay [7] is described as follows: APR_HepG2_MitoMass_24hr: Apredica 24-hour HepG2 Assay for Mitochondrial Mass (AID 2282912). Particulars: high-content imaging, actives raise or lower the signal. A digest of the protocol: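 Readout: fluorescence of MitoTracker Red CMXRos (250 nM, added 30 min pre-fixation) in fixed HepG2 cells imaged by HCS. Exposure lasted 24 hr at 0.39–200 uM; increases and decreases were both fitted relative to DMSO.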

Assay [8] is described as follows: APR_HepG2_p53Act_24hr: Apredica 24-hour HepG2 Assay for p53 Activation (AID 2282913).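 Further: p53 protein immunofluorescence averaged per cell in HepG2 with Hoechst nuclei.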 The conditions noted are these: high-content imaging, actives raise or lower the signal. A digest of the protocol: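 Fluorescence imaging of formaldehyde-fixed HepG2 cells labelled for p53 and with Hoechst, 24 h after dosing (0.39–200 uM, duplicate wells, 0.5% v/v DMSO). Signal fitted in both directions relative to DMSO.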

A short description of assay [9]: APR_HepG2_CellCycleArrest_72hr: Apredica 72-hour HepG2 Assay for Cell Cycle Arrest (AID 2282914). Particulars: high-content imaging, actives raise or lower the signal. A digest of the protocol:
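Read-out: nuclear DNA content from Hoechst 33342 high-content imaging (20x, six fields/well) after 3.7% formaldehyde fixation, fitted bidirectionally against DMSO. Treatment was 72 h in HepG2, ten concentrations 0.39–200 uM, duplicate, 0.5% DMSO.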

Assay [10] is described as follows: APR_HepG2_CellLoss_72hr: Apredica 72-hour HepG2 Assay for Cell Loss (AID 2282915). The conditions noted are these: high-content imaging. A digest of the protocol: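 HepG2 cells were exposed for 72 hr to compounds at 0.39–200 uM (ten concentrations, duplicate) in 0.5% v/v final DMSO. Nuclei were stained with Hoechst 33342 after 3.7% formaldehyde fixation, imaged at 20x, and counted; fits bidirectional versus DMSO.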

Activity calls are given as the source filed them. How the source made its calls: active means hit-call score of the fitted dose curve at least 0.9, where 1 is the maximum; inactive means score below 0.9.

In the case of `CCCCCCCCN(C)CCCCCCCC`, the molecule was called inactive in assay [1], in [2], in assay [3], in [4], in assay [5] and in assay [6]. The molecule was classed as inactive in assay [7], in assay [8], in assay [9] and in assay [10].

For `CCCC(=O)OCCC(C)C`, the outcome in assay [1], in assay [2], in assay [3], in [4], in assay [5] and in assay [6] was inactive. For the same molecule, the result in [7], in assay [8], in assay [9] and in assay [10] was inactive.

As a reminder, the AC50 is the concentration giving half of the maximal activity seen. As to `CC(C)(c1cc(Br)c(O)c(Br)c1)c1cc(Br)c(O)c(Br)c1`, the AC50 in assay [1] is 77 µM (active); in assay [3], 92.1 µM (active); in [5] it was 96.3 µM (active); in assay [6], 66.1 µM (active); in assay [9], 82.9 µM (active); in [10], 56.7 µM (active). The outcome in [2], in [4], in assay [7] and in assay [8] was inactive.

Regarding `CCCCCCCC[Si](OCC)(OCC)OCC`, the call in assay [1], in assay [2], in assay [4], in assay [5], in assay [7] and in assay [8] was inactive. The AC50 in [3] is 118 µM (active); in assay [6], 29.8 µM (active); in assay [9], 0.03 µM (active); in [10] it was 34 µM (active).

For `CCOC(=O)O[C@H](C)OC(=O)c1ccc2c(c1)cc(C(=O)NC1CCN(C(C)C)CC1)n2Cc1cc(-c2ccc(Cl)s2)on1`, the AC50 is 94.5 µM (active) in assay [1]; 9.26 µM (active) in assay [3]; 25 µM (active) in assay [4]; 10.1 µM (active) in assay [5]; 44.4 µM (active) in [6]; 167 µM (active) in [7]. Also, the AC50 in [8] is 94.5 µM (active); in assay [10] it was 8.32 µM (active). Further, the molecule was called inactive in assay [2] and in assay [9].

Regarding `O=C(O)c1ccccc1C(=O)OCc1ccccc1`, the result in assay [1], in assay [2], in assay [3], in [4], in assay [5] and in [6] was inactive. In addition, the molecule was called inactive in assay [7], in assay [8], in assay [9] and in [10].

In the case of `O=C(O)c1ccccc1-n1cc(C(=O)O)c(=O)c2cc(Nc3c(F)cc(F)cc3Cl)c(Cl)cc21`, the result in [1], in assay [2], in [3], in assay [4], in [5] and in [6] was inactive. Also, the outcome in [7], in assay [8], in assay [9] and in [10] was inactive.

On to `CO[C@H]1/C=C/O[C@@]2(C)Oc3c(C)c(O)c4c(O)c(c(/C=N/N5CCN(C)CC5)c(O)c4c3C2=O)NC(=O)/C(C)=C\C=C\[C@H](C)[C@H](O)[C@@H](C)[C@@H](O)[C@@H](C)[C@H](OC(C)=O)[C@@H]1C`, for which the molecule was classed as inactive in [1], in assay [2], in [3], in [4], in assay [5] and in assay [6]. Besides, the molecule was called inactive in [7], in assay [8] and in assay [9]. In addition, the AC50 in assay [10] was 45.2 µM (active).

Turning to `COc1cccc([C@H](O)C2CCN(CCc3ccc(F)cc3)CC2)c1OC`, the AC50 was 75.2 µM (active) in assay [1] and 105 µM (active) in assay [10]. In addition, the molecule was classed as inactive in [2], in [3], in [4], in assay [5], in assay [6] and in [7]. For the same molecule, the outcome in [8] and in [9] was inactive.

As for `O=C1CCC(C2CCCCC2)CC1`, the outcome in assay [1], in [2], in assay [3], in assay [4], in assay [5] and in assay [7] was inactive. For the same molecule, the molecule was classed as inactive in assay [8], in assay [9] and in assay [10]. The AC50 in assay [6] was 19.8 µM (active).

Take `CCN(Cc1cccc(S(=O)(=O)O)c1)c1ccc(C(=C2C=CC(=[N+](CC)Cc3cccc(S(=O)(=O)O)c3)C=C2)c2ccccc2S(=O)(=O)[O-])cc1`: the molecule was called inactive in assay [1], in [2], in assay [3], in assay [4], in assay [5] and in assay [6]. Further, the outcome in [7], in assay [8], in [9] and in [10] was inactive.

As to `O=c1c(-c2ccc(O)cc2)coc2cc(O)cc(O)c12`, the AC50 was 43.1 µM (active) in assay [1]; 32.6 µM (active) in assay [3]; 78.9 µM (active) in assay [6]; 70.7 µM (active) in assay [8]; 47.4 µM (active) in assay [9]; 42.9 µM (active) in [10]. For the same molecule, the result in assay [2], in assay [4], in assay [5] and in [7] was inactive.

In the case of `CC1(C)NC(=O)N(c2ccc([N+](=O)[O-])c(C(F)(F)F)c2)C1=O`, the call in assay [1], in assay [2], in assay [3], in assay [4], in [5] and in assay [6] was inactive. Moreover, the outcome in assay [7], in [8] and in assay [9] was inactive. In [10], the AC50 was 38.6 µM (active).

As to `Cc1cccc2ccccc12`, the outcome in [1], in assay [2], in [3], in assay [4], in assay [5] and in [6] was inactive. The molecule was classed as inactive in assay [7], in assay [8], in [9] and in assay [10].

Turning to `CC/C(=C(/CC)c1ccc(O)cc1)c1ccc(O)cc1`, the AC50 was 20.9 µM (active) in assay [1]; 90.9 µM (active) in assay [3]; 50 µM (active) in assay [5]; 46 µM (active) in [7]; 33.8 µM (active) in [8]; 31.3 µM (active) in assay [9]. In addition, the AC50 in assay [10] was 79.5 µM (active). Also, the outcome in assay [2], in assay [4] and in assay [6] was inactive.

With `O=c1[nH]sc2ccccc12`, the molecule was classed as inactive in [1], in [2] and in assay [6]. Moreover, the AC50 in assay [3] is 29 µM (active); in assay [4], 38.2 µM (active); in assay [5] it was 13.5 µM (active); in assay [7], 15.7 µM (active); in assay [8], 29.3 µM (active); in assay [9], 21.4 µM (active). In addition, in [10], the AC50 was 18.1 µM (active).

As for `COCC(C)OCC(C)OCC(C)O` (stereo not given), the molecule was classed as inactive in assay [1], in assay [2], in assay [3], in assay [4], in assay [5] and in assay [6]. Also, the result in assay [7], in [8], in assay [9] and in assay [10] was inactive.

For `CC[C@H](NC(=O)c1cc(F)ccc1NS(=O)(=O)c1cccc2cccnc12)c1ccccc1`, the result in assay [1], in assay [2], in assay [3], in assay [4], in assay [5] and in [7] was inactive. For the same molecule, the molecule was classed as inactive in assay [8] and in assay [9]. Also, the AC50 in assay [6] was 105 µM (active); in assay [10], 78.4 µM (active).
